Source: PubChem BioAssay (several laboratories)
Rows were chosen to be rich in hits. Some 3.5% of all compounds tested hit in one or more screens of this group.
BoNT-A LC inh2: inhibitors of Botulinum neurotoxin A light chain protease | multiplex microsphere protease substrate cleavage, flow cytometry | inhibition, % at 10 µM | 0.17% of 360,000 active; note: plate controls were buffer without enzyme for full effect and enzyme alone for no effect
BoNT F protease: BoNT F light chain protease inhibition. Multiplex microsphere protease cleavage assay, flow cytometry. inhibition, % at 10 µM. 0.22% of 360,000 active. AID 588497; in the data active = inhibition above about 35%, passing the limit was not always enough; inconclusive = no clear call, values can overlap the other calls; note: plate controls were buffer without enzyme for full effect and enzyme alone for no effect
Bead autofluor: compound fluorescence in toxin protease inhibitor counterscreen; compound autofluorescence counterscreen, microsphere flow cytometry; hits give high values; fluorescence intensity (test concentration not listed); 3.1% of 360,000 active; in the data active = fluorescence intensity above about 16000; inconclusive = no clear call, values can overlap the other calls
Anthrax LF prot: blocks Bacillus anthracis lethal factor protease; multiplex microsphere protease cleavage assay, LF; P15917; 0.12% of 360,000 active; inhibition, % at 10 µM; note: plate controls were buffer without enzyme for full effect and enzyme alone for no effect
Target sequence (P15917 whole entry, looked up): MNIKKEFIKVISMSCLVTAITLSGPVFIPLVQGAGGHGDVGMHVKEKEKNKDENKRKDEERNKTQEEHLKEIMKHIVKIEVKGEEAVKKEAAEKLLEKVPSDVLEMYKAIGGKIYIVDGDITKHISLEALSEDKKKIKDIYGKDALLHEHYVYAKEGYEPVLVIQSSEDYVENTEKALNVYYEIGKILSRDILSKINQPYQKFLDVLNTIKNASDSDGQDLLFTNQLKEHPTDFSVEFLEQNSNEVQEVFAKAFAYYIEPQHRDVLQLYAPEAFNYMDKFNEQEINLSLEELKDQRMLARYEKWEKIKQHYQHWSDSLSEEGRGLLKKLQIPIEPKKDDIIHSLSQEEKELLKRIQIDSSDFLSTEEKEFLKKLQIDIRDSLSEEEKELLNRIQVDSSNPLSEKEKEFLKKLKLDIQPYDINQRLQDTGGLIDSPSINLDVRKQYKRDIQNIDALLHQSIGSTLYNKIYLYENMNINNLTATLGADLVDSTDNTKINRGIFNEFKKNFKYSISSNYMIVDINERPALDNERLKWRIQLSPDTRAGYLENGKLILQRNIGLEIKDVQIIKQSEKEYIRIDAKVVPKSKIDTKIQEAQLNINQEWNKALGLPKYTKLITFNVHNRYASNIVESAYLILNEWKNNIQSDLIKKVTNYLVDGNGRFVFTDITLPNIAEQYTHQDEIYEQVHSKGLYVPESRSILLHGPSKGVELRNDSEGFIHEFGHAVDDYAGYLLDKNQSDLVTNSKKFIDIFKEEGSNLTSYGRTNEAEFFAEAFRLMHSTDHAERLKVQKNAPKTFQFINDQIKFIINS
Vc quorum ag: quorum light induction in luxS cqsA deficient V. cholerae; 0.16% of 350,000 active; V. cholerae BH1578 lux reporter, luminescence, 6 h; activation, % at 18.7 µM; in the data active = activation mostly above about 9.7%, no sharp cut-off; inconclusive = no clear call, values can overlap the other calls; inactive = mostly below about 3.7%
Starred values were filed as active, the others as inactive; i = inactive; ? = inconclusive; / = no result given. Cut-off read from the data, not from the text of the source, unless noted: active = inhibition above about 30%; inconclusive = no clear call, values can overlap the other calls; inactive = below that.

SMILES | BoNT-A LC inh2 | BoNT F protease | Bead autofluor | Anthrax LF prot | Vc quorum ag
COC(=O)[C@@]1(Cc2ccc(OC)cc2)[C@H]2c3cc(C(=O)N4CCCC4)n(CCc4ccc(OC)c(Br)c4)c3C[C@H]2CN1C(=O)c1ccccc1 | 0 | 3 | 5788 | -1 | /
CCCCNC(=O)CSc1nc2ccccc2c(=O)n1C1CCCC1 | 2 | -1 | 19876* | -3 | i
C=C(C)CSc1nnc([C@@H](NC(=O)OC(C)(C)C)C(C)CC)o1 (stereo partly drawn) | ? | 5 | 20796* | -1 | i
O=S(=O)(Nc1ccccn1)c1ccc(Cl)c2ccccc12 | -1 | 5 | 3435 | -2 | -2
COc1ccc(C2CC(C(F)(F)F)n3ncc(C(=O)O)c3N2)cc1OC (stereo not drawn) | 0 | 0 | 2785 | 0 | 0
CCN(CC)c1ccc2nc3ccc(N)cc3[n+](-c3ccccc3)c2c1 | 34* | -40 | 3078 | 1 | i
Cc1cc(C)n(C(=O)CSc2nc3ccccc3o2)n1 | -3 | -5 | 20678* | 2 | i
O=C(OCC#CCSc1nc2ccccc2o1)c1cc2ccccc2o1 | / | / | / | / | i
CCCCCCNC(=O)c1c(O)c2cccc3c2n(c1=O)CCC3 | 0 | 2 | 2312 | -12 | 17*
O=S(=O)(c1ccccc1)c1cnn(-c2ccccc2)c1-c1ccc(Cl)cc1 | ? | -2 | 22953* | -2 | 3
Cc1ccccc1NC(=O)/C=C/c1cccc(C(F)(F)F)c1 | 1 | 1 | 9831 | 4 | -2
CCN1C(=O)C(CC(=O)NCc2ccc(Cl)cc2)N(CC)C1=O (stereo not drawn) | -1 | -1 | 20390* | 0 | 0
CC(=O)C1C(c2ccc(Cl)cc2)c2c(noc2C)CC1(C)O (stereo not drawn) | -5 | ? | 3546 | -10 | -1
COc1ccccc1OCC(=O)NCc1ccco1 | 0 | 1 | 10212 | -11 | 0
Cc1cc(N2CCN(c3ccccc3)CC2)n2ncnc2n1 | 0 | 2 | 4239 | 0 | -1
O=C(NCCc1ccccc1Cl)C1CCC(=O)N(CC2CCCCC2)C1 (stereo not drawn) | 1 | -1 | 5508 | 1 | 1
CN(Cc1ccccc1)C(=O)Nc1ccc(Cl)cc1 | / | / | / | / | -1
Cc1cccc(-n2ncc3c(NCc4ccccn4)ncnc32)c1 | 0 | 2 | 2777 | -2 | -1
O=C(NC1=NCCS1)C1CCN(S(=O)(=O)c2ccccc2C(F)(F)F)CC1 | -1 | -7 | 3151 | -7 | 0
CSc1cccc(NC(=O)Nc2ccccc2C(N)=O)c1 | -1 | 9 | 2975 | 8 | 0
Cc1ccc(C)c(-c2cc(C(=O)Nc3sc(C)c(C)c3C(N)=O)c3ccccc3n2)c1 | ? | 0 | 23000* | 0 | i
O=C(NCC1CCCO1)c1cccc(NS(=O)(=O)c2ccc(Br)cc2)c1 (stereo not drawn) | 3 | 18 | 4091 | 7 | -1
O=C(c1ccc(Br)s1)N1CCN(C/C=C/c2ccccc2)CC1 | -4 | -8 | 22315* | -1 | i
COc1ccccc1NNC(=O)c1cccnc1Oc1ccccc1 | 0 | -18 | 6281 | -5 | 7
CC[C@@H]1[C@H]2CCCC(=O)N3CC[C@@H](C[C@@H]1Nc1ccccc1)[C@@H]23 | 0 | -2 | 3381 | -4 | i
SMILES | BoNT-A LC inh2 | BoNT F protease | Bead autofluor | Anthrax LF prot | Vc quorum ag
O=C(NC1CC1)C1CCN(C2CCN(C(=O)CC3=CCCCC3)CC2)CC1 | 0 | 1 | 4907 | -1 | 0
Cc1ccc(NC(=S)N2CCN(S(C)(=O)=O)CC2)cc1Cl | -1 | -1 | 6022 | 1 | -1
O=C(Nc1nc2ccccc2s1)C1CCCN1S(=O)(=O)c1ccc(Cl)cc1 (stereo not drawn) | ? | -7 | 22849* | -2 | i
O=C(CSc1nc2ccccc2c(=O)n1CCC(=O)N1CCCCC1)NCc1ccccc1 | ? | -1 | 23326* | -2 | i
C=CCNc1nnc(Cc2ccc(C(C)C)cc2)c(=O)[nH]1 | 1 | -2 | 5687 | -1 | i
Cc1cccc(N2C(=O)CC(N3CCN(c4ccccc4)CC3)C2=O)c1 (stereo not drawn) | 0 | -9 | 10121 | 0 | -2
CC(C)NC(=O)c1ccc2c(c1)N(CC(=O)N1CCOCC1)C(=O)C(C)(C)O2 | 0 | 2 | 22372* | 0 | 3
Cc1nn(CC(=O)NNC(=S)Nc2ccccc2)c(C)c1[N+](=O)[O-] | -1 | 1 | 21125* | 1 | 1
Cc1nc2c(C(=O)NCCc3ccccc3)c[nH]n2c(=O)c1Cl | 4 | 5 | 21299* | -8 | i
O=S1(=O)CC(NCc2ccccc2)C(Nc2ccccc2)C1 (stereo not drawn) | ? | -19 | 9396 | -7 | 0
Cc1ccc(NC(=O)N2CCC(=O)N2)cc1 | -3 | -5 | 23674* | -8 | -14
